The values below come from PubChem BioAssay (EPA / NIEHS).

A short description of assay [1]: CCTE_Deisenroth_5AR_NBTE_donor: CCTE's 5alpha-reductase NanoBRET Target Engagement Assay […], Deisenroth Lab (AID 2284319). As to conditions: actives raise or lower the signal. In short, it runs like this:
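HEK293T cells transiently expressing SRD5A2-NanoLuc, exposed 5 h to chemicals (8 points, 10 nM - 29.9 uM), with testosterone tracer for the final 2 h. Donor luminescence at 460 nm read after Nano-Glo substrate plus extracellular NanoLuc inhibitor; bidirectional fit versus DMSO.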

The nature of assay [2]: CCTE_Deisenroth_5AR_NBTE_acceptor: CCTE's 5alpha-reductase NanoBRET Target Engagement Assay - Autofluorescence Screen, Deisenroth Lab (AID 2284321).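 Also: compound fluorescence in the acceptor channel under 460 nm excitation flags autofluorescence artifacts.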 The following applies: actives raise or lower the signal. In short, it runs like this: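 Autofluorescence check: ToxCast chemicals, nominal 100 uM, excitation 460 nm, n=3 runs. Acceptor fluorescence endpoint, bidirectional fit relative to DMSO. Parent assay in HEK293T, 5 h post-dose.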

The test system of another assay is SRD5A2 (gene 6716). Kind of assay: CCTE_Deisenroth_5AR_NBTE_ratio: CCTE's 5alpha-reductase NanoBRET Target Engagement Assay - Ratio, Deisenroth Lab (AID 2284322). As to conditions: actives raise or lower the signal. Put shortly:
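HEK293T transiently expressing SRD5A2-NanoLuc; cells exposed to chemical (8-point, 10 nM - 29.9 uM) for 5 h total, testosterone tracer added for final 2 h. NanoBRET acceptor/donor ratio (650/460 nm), bidirectional fit vs DMSO.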

Assay [3] can be described thus: IUF_NPC2a_radial_glia_migration_72hr: Leibniz Research Institute for Environmental Medicine (IUF) 72-hour Neural Progenitor Cell Migration Assay for Radial Glia Migration (NPC2a) (AID 2284299). In short, it runs like this:
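Primary hNPC spheres, fetal brain GW 16-19, on PDL/laminin; DMEM/F12 3:1 + 1% N2. Compound dosed day 0, 7 conc. + SC, half-medium refresh day 3. 72 h brightfield, migration distance core-to-front (um), 4 directions averaged.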

Assay [4] in a line: IUF_NPC2b_neuronal_migration_120hr: Leibniz Research Institute for Environmental Medicine (IUF) 120-hour Neural Progenitor Cell Migration Assay for Neuron Migration (NPC2b) (AID 2284300). In short, it runs like this:
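hNPC spheres, PDL/laminin, DMEM:F12 3:1 + 1% N2, 37C/5% CO2; 7 concentrations + solvent control (DMSO ≤0.1%), 5 d exposure, half-feed day 3. Fix 120 h, TUBB3 ICC, HCI: mean neuron migration distance ÷ glia distance.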

A short description of assay [5]: IUF_NPC3_neuronal_differentiation_120hr: Leibniz Research Institute for Environmental Medicine (IUF) 120-hour Neuronal Differentiation Assay (NPC3) (AID 2284301). Put shortly: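 Human fetal (GW 16-19) neural progenitor spheres (0.3 mm) plated on poly-D-lysine/laminin in N2 differentiation medium, exposed 120 h at 37C with half-medium renewal day 3; 7 concentrations. TUBB3+ cells as % of Hoechst nuclei, CNN-identified; DMSO baseline.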

Assay [6] is described as follows: IUF_NPC4_neurite_length_120hr: Leibniz Research Institute for Environmental Medicine (IUF) 120-hour Neuronal Morphology Assay for Neurite Length (NPC4) (AID 2284302). In short, it runs like this: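 Human fetal neural progenitor spheres (0.3 mm) plated on poly-D-lysine/laminin in N2 differentiation medium, exposed from day 0 for 120 h with half-medium refresh at day 3, 37C. Mean neurite length (um) of TUBB3-positive neurons from skeletonized immunostaining images; DMSO ≤0.1%.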

Read-out in a further assay: CD69, CD69 (gene 969)
Kind of assay: BSK_LPS_CD69: BioMAP Diversity Plus: LPS Assay for CD69 Biomarker Activity (AID 2284303). The following applies: primary human HUVEC with PBMC. In short, it runs like this: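 Human umbilical vein endothelial cells co-cultured with PBMC under LPS stimulation, chemical exposure 24 h; cell-surface CD69 measured by ELISA and fitted in the positive direction versus DMSO.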

Assay [7] in a line: IUF_NPC5_oligodendrocyte_differentiation_120hr: Leibniz Research Institute for Environmental Medicine (IUF) 120-hour Oligodendrocyte Differentiation Assay (NPC5) (AID 2284304; active = hit-call score of the fitted dose curve at least 0.9, where 1 is the maximum;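 also: primary human fetal neural progenitor spheres plated to migrate and differentiate; share of O4-positive cells among Hoechst nuclei found by CNN image analysis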). In short, it runs like this: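 hNPC spheres, fetal cortex GW 16-19; PDL/laminin, DMEM:F12 3:1 + 1% N2, 37C/5% CO2; 7 concentrations + solvent control, 5 d exposure, half-change day 3. Readout: %O4+ of Hoechst+ nuclei in migration area, CNN classification; DMSO baseline.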

A short description of assay [8]: IUF_NPC4_neurite_area_120hr: Leibniz Research Institute for Environmental Medicine (IUF) 120-hour Neuronal Morphology Assay for Neurite Area (NPC4) (AID 2284305; active = hit-call score of the fitted dose curve at least 0.9, where 1 is the maximum). In short, it runs like this: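 Human fetal neural progenitor spheres (0.3 mm) plated on poly-D-lysine/laminin in N2 differentiation medium, exposed 120 h (7 concentrations, DMSO ≤0.1%, half-medium refresh day 3). Fixed, TUBB3 immunostained; mean neurite area per neuron by Omnisphero skeletonization.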

Assay [9] in a line: IUF_NPC2-5_cytotoxicity_72hr: Cytotoxicity Assessment at 72 hours in the Leibniz Research Institute for Environmental Medicine (IUF) Neural Progenitor Cell Migration and Differentiation Assay for Cytotoxicity (NPC2-5) (AID 2284306; active = hit-call score of the fitted dose curve at least 0.9, where 1 is the maximum;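 also: LDH release into supernatant measured by resorufin fluorescence marking membrane damage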). Put shortly: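 Human fetal primary neural progenitor spheres (0.3 mm) plated on poly-D-lysine/laminin in N2 differentiation medium, exposed from day 0 at 37C. LDH-dependent resazurin-to-resorufin fluorescence in supernatant at 72 h; 7 concentrations, DMSO at most 0.1%.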

A short description of assay [10]: IUF_NPC2-5_cytotoxicity_120hr: Cytotoxicity Assessment at 120 hours in the Leibniz Research Institute for Environmental Medicine (IUF) Neural Progenitor Cell Migration and Differentiation Assay (NPC2-5) (AID 2284307; active = hit-call score of the fitted dose curve at least 0.9, where 1 is the maximum). Put shortly: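 hNPC spheres on PDL/laminin, N2 medium, 37C; 7 concs + solvent control, DMSO ≤0.1%; 5-day exposure, half medium changed day 3. LDH in supernatant at 120 h, resazurin→resorufin fluorescence, gain-of-signal.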

Assay [11] can be described thus: IUF_NPC2-5_cell_number_120hr: Cell Number Assessment at 120 hours in the Leibniz Research Institute for Environmental Medicine (IUF) Neural Progenitor Cell Migration and Differentiation Assay (NPC2-5) (AID 2284308).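 Also: count of Hoechst-stained nuclei in migration zone around plated human neural progenitor spheres.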 Put shortly: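 Hoechst-stained nuclei within the migration area were counted by automated high content imaging after 120 h. Single hNPC spheres differentiated on poly-D-lysine/laminin in DMEM/F12 (3:1) with 1% N2, compound present throughout, DMSO ≤0.1%.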

A short description of assay [12]: IUF_NPC2-5_viability_120hr: Viability Assessment at 120 hours in the Leibniz Research Institute for Environmental Medicine (IUF) Neural Progenitor Cell Migration and Differentiation Assay (NPC2-5) (AID 2284312). In short, it runs like this:
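Human fetal neural progenitor spheres (0.3 mm) plated on poly-D-lysine/laminin in N2 differentiation medium, exposed 120 h with half-medium refresh at day 3. Viability by alamar blue resazurin fluorescence; 7 concentrations, DMSO max 0.1%.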

A short description of assay [13]: CCTE_Mundy_HCI_iCellGluta_NOG_NeuriteLength: CCTE's Neurite Outgrowth Assay in iCellGluta cells for Neurite Length, Mundy Lab (AID 2284318; active = hit-call score of the fitted dose curve at least 0.9, where 1 is the maximum). Put shortly: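 Automated high-content imaging of betaIII-tubulin (Alexa Fluor-488) and Hoechst-stained cells gave neurite length, normalized to the DMSO baseline.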
In a further assay the test system is TTR (gene 7276). Kind of assay: CCTE_GLTED_hTTR_0.5uM: CCTE's human Transthyretin (hTTR) Inhibition Assay, with 0.5uM TTR, Great Lakes Toxicology and Ecology Division (GLTED) Lab (AID 2284320). Put shortly:
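Cell-free displacement assay in which human TTR at 0.5 uM was incubated with test chemical for 2 h. Displacement of the ANSA probe was read by fluorescence at 380 nm excitation/475 nm emission. Loss of signal was fitted in the positive direction versus DMSO.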

The test system of another assay is IYD (gene 389434). Kind of assay: CCTE_GLTED_hIYD: CCTE's human Iodotyrosine Deiodinase (xIYD) Inhibition Assay, Great Lakes Toxicology and Ecology Division (GLTED) Lab (AID 2284317; active = hit-call score of the fitted dose curve at least 0.9, where 1 is the maximum;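 also: cell-free human IYD enzyme made in baculovirus insect cells; iodide freed from monoiodotyrosine measured by cerium arsenite color change at 420 nm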). In short, it runs like this: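 Absorbance change at 420 nm from the iodide-catalysed cerium-arsenic reaction reports free iodide released by human IYD from monoiodotyrosine. Enzyme, substrate and chemical are incubated 3 h; loss of signal is fitted relative to DMSO baseline.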

“And” between values parts separate entries of the source, which are not always exact repeats. Equal entries are not always repeated. Results filed as inconclusive are left out. The source made the active and inactive calls. The calls were made as follows, unless noted: active = hit-call score of the fitted dose curve at least 0.9, where 1 is the maximum; inactive = score below 0.9.

Turning to `CCC(C)c1cc([N+](=O)[O-])cc([N+](=O)[O-])c1O` (configuration not stated), the results for the AC50 (in [1]; in [2]; in the assay on SRD5A2 (gene 6716)) were 29.4 µM (active), 9.91 µM (active) and 53.3 µM (active), respectively.

Turning to `CC(C)(c1ccccc1)c1ccc(O)cc1`, the call (in assay [1]; in assay [2]; with SRD5A2 (gene 6716)) was inactive.

Turning to `O=S(=O)(O)C(F)(F)C(F)(F)C(F)(F)C(F)(F)C(F)(F)C(F)(F)F`, the outcome in assay [3] is “inactive”; in [4], “inactive”; in assay [5], “inactive”; in [6], “inactive”; with CD69, CD69 (gene 969), “inactive”; in assay [7] it was “inactive”. In addition, the outcome in [8], in assay [9], in assay [10], in [11], in assay [12] and in assay [13] was inactive. Besides, the AC50 in the assay on TTR (gene 7276) was 455 nM (active) and 190 nM (active).

In the case of `Clc1ccc(C(c2ccccc2Cl)C(Cl)(Cl)Cl)cc1` (configuration not stated), the outcome in assay [1] and in [2] was inactive. Further, the AC50 in the assay with SRD5A2 (gene 6716) was 50 µM (active).

Turning to `O=S(=O)(O)C(F)(F)C(F)(F)C(F)(F)C(F)(F)F`, the outcome is “inactive” in assay [3]; “inactive” in [4]; “inactive” in [5]; “inactive” in assay [6]; “inactive” with CD69, CD69 (gene 969); “inactive” in assay [7]. Besides, the compound was called inactive in assay [8], in assay [9], in assay [10], in assay [11], in assay [12] and in assay [13]. Further, the concentration at half-maximal activity (AC50) with TTR (gene 7276) is 788 nM (active).

Consider `CO/C=C(/C(=O)OC)c1ccccc1COc1cccc(C(F)(F)F)n1`, for which the AC50 in assay [3] was 50 µM (active); in [4], 50 µM (active); in [5], 22.2 µM (active); in [6], 19.7 µM (active); in [7] it was 1.51 µM (active); in assay [11], 9.92 µM (active). The values for the AC50 in [12] and in assay [13] were 6.8 µM (active) and 5.9 µM (active), respectively. Besides, the compound was classed as inactive in assay [8], in assay [9] and in assay [10].

Turning to `CCCCCCCCCc1ccc(O)cc1`, the AC50 in the assay on IYD (gene 389434) is 24.1 µM (active).
